Assay outcomes deposited in PubChem by National Center for Advancing Translational Sciences (NCATS).
HT1080 IDH1KD tx = qHTS for induction of synthetic lethality in tumor cells producing 2HG: qHTS for the HT-1080-IDH1KD cell line; Potency, µM (doses to about 46.1 µM), without a hit: top-dose activity, negative = toxicity, most hits filed as cytotoxic; actives 2% (n = 360,000); AID 686971, 2013; HT-1080 IDH1 knockdown viability, ATP luminescence, 48 h;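 note: potency is the fitted concentration of half-maximal effect; 0% = DMSO wells and -100% = cell-free medium wells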
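Assay cells: HT-1080 with IDH1 knockdown, 750 per well, RPMI/5% FBS. Exposure: 48 h at 37 °C following 2 h pre-incubation. Read: CellTiter-Glo luminescence; fitted concentration-response, curve class assigned.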
HT1080-NT tox = qHTS for induction of synthetic lethality in tumor cells producing 2HG: qHTS for the HT-1080-NT fibrosarcoma cell line. HT-1080-NT fibrosarcoma viability, CellTiter-Glo ATP luminescence, 48 h. Potency, µM (highest dose often 46.1 µM), without a hit: at the top dose activity, negative = less viability, most hits filed as cytotoxic. actives 1.6% (n = 360,000). AID 686970, 2013;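 note: NT is the 2HG producing partner of a matched IDH1 knockdown line; potency is the fitted concentration of half-maximal effect; 0% = DMSO-treated cells and -100% = media-only wells without cells; nearly all actives have a fitted effect of over 55% in size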
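A 48-hour cytotoxicity screen used HT-1080-NT cells plated 2 hours before compound delivery. ATP-based CellTiter-Glo luminescence measured viability, normalized to DMSO and no-cell controls.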
TDP1 cell noCPT = qHTS for Inhibitors of human tyrosyl-DNA phosphodiesterase 1 (TDP1): qHTS in cells in absence of CPT; DT40 Tdp1-/- hTDP1 cells, no CPT, ATP luminescence, 48 h; Potency, µM (series often up to 46.2 µM), for inactives: top-dose activity change, negative = growth inhibition, hits mostly inhibitors; actives 15% (n = 420,000); note: potency is the fitted concentration of half-maximal effect; nearly all actives have a fitted effect of over 55% in size
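Camptothecin absent (DMSO only). Human TDP1-complemented DT40 knockout cells, 400 cells/well, 37 °C for minimum 48 hr; ATP measured via CellTiter-Glo, 30 min dark incubation, luminescence.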
IL1B secr inh = qHTS for Inhibitors of Inflammasome Signaling: IL-1-beta AlphaLISA Primary Screen. THP-1 LPS/ATP IL-1B secretion, AlphaLISA, 16 h; hits give low values. activity change, % at 57.5 µM. actives 4.7% (n = 360,000). AID 743279, 2014; in the data active = activity change below about -50%; inconclusive = mostly about -30% to -49%
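Secreted IL-1B measured by AlphaLISA bead assay after 16 h compound exposure of THP-1 cells; compounds (final up to 57.5 uM) added 1 h before LPS (250 ng/mL) and ATP (1.25 mM) stimulation; lower signal means less secretion.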
ELG1 DNA repair = qHTS screen for small molecules that inhibit ELG1-dependent DNA repair in human embryonic kidney (HEK293T) cells expressing luciferase-tagged ELG1; HEK293T ELG1-luciferase reporter, luminescence, 16 h; DNA damage induced by 5-fluorouridine; Potency, µM (highest dose often 46.1 µM), inactives show at the highest dose activity change, negative = inhibition, hits mostly inhibitors; actives 2.3% (n = 330,000); note: potency is the fitted concentration of half-maximal effect; nearly all actives have a fitted effect of over 55% in size
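Luminescence from the luciferase reporter, measured 30 min after ONE-Glo reagent at room temperature, was the read-out. Beforehand, 2,000 cells per well were exposed for 16 hr at 37 °C to 5-fluorouridine together with compound or vehicle.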
DT40 TDP1 CPT = qHTS for Inhibitors of human tyrosyl-DNA phosphodiesterase 1 (TDP1): qHTS in cells in presence of CPT. chicken DT40 Tdp1-/-;hTDP1 cells + 20 nM CPT, ATP luminescence, 48 h. Potency, µM (titrated, usually from 46.2 µM), inactives show top-dose activity change, negative = growth inhibition, actives largely listed as inhibitors. actives 12% (n = 420,000). AID 686979, 2013; note: potency is the fitted concentration of half-maximal effect; nearly all actives have a fitted effect of over 55% in size
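Chicken DT40 Tdp1-/- cells stably complemented with human TDP1 were seeded at 400 cells/well in medium containing 20 nM camptothecin, exposed to pin-transferred compounds, and grown at 37 °C for at least 48 hr. Viability was read as ATP luminescence.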
Starred values were filed as active, the others as inactive. Only some compounds are listed: those with a hit (about 19% of all), similar ones and a draw of the others. Unless noted, calls come from the whole dose curve; as a rule, active = well fitted curve in the direction sought with a large enough effect; inconclusive = small, poorly fitted or top-dose-only effect, or another doubt; inactive = no such curve, though single readings can be large; an effect the other way counts as inactive or inconclusive. Unless noted, % is set by controls: 0 for no effect and ±100 for the full control effect.

O=C(CSc1nc2ccccc2s1)Nc1ccc(Cl)c(S(=O)(=O)N2CCOCC2)c1 was read as HT1080 IDH1KD tx -2.0%, HT1080-NT tox -16.3%, TDP1 cell noCPT inconclusive, IL1B secr inh 29.2, ELG1 DNA repair inconclusive and DT40 TDP1 CPT 23.1µM*.
Screening CCOC(=O)c1c(-c2ccccc2)csc1NC(=O)CSc1nncs1 returned HT1080 IDH1KD tx -17.6%, HT1080-NT tox -20.5%, TDP1 cell noCPT 16.4µM*, IL1B secr inh 0.2, ELG1 DNA repair inconclusive and DT40 TDP1 CPT 23.1µM*.
`Cc1ccc(-c2cc3nc(-c4ccccc4)cc(C(F)(F)F)n3n2)cc1` gave TDP1 cell noCPT -25.1% and DT40 TDP1 CPT -24.2%.
For Cn1c(=O)c2c(SCc3cccnc3)nc(CC(C)(C)C)nc2n(C)c1=O the results were HT1080 IDH1KD tx -17.6%, HT1080-NT tox -19.1%, TDP1 cell noCPT 18.4µM*, IL1B secr inh 17.0, ELG1 DNA repair inconclusive and DT40 TDP1 CPT 14.6µM*.
`CCCCN(CC)S(=O)(=O)c1ccc(C(=O)Nc2nnc(CSC)o2)cc1` gave HT1080 IDH1KD tx inconclusive, HT1080-NT tox -29.6%, TDP1 cell noCPT 14.6µM*, IL1B secr inh 28.5, ELG1 DNA repair inconclusive and DT40 TDP1 CPT inconclusive.
Screening CCOc1ccc(NC(=O)c2ccccc2NS(=O)(=O)c2ccc(F)cc2)c([N+](=O)[O-])c1 returned HT1080 IDH1KD tx -1.5%, HT1080-NT tox -11.2%, TDP1 cell noCPT inconclusive, IL1B secr inh inconclusive, ELG1 DNA repair -29.0% and DT40 TDP1 CPT 23.1µM*.
For Cn1c(CN2CCOCC2)nc2cc(NC(=O)c3ccccc3[N+](=O)[O-])ccc21 the results were TDP1 cell noCPT -2.6% and DT40 TDP1 CPT -10.7%.
Cc1ccc(S(=O)(=O)N2CCC(C(=O)OC(C)C(=O)N(C)c3ccccc3)CC2)cc1C (stereo not given) was read as HT1080 IDH1KD tx 0.3%, HT1080-NT tox -2.7%, TDP1 cell noCPT inconclusive, IL1B secr inh -2.7, ELG1 DNA repair inconclusive and DT40 TDP1 CPT inconclusive.
`Fc1cc(Cl)cc2ccc(-c3ccccc3)nc12` gave HT1080 IDH1KD tx 8.3%, HT1080-NT tox 14.6%, TDP1 cell noCPT -9.7%, IL1B secr inh 0.5 and DT40 TDP1 CPT 0.9%.
Screening CCC(CC)C(=O)Nc1ccc(OCc2cc(=O)n3c4c(sc3n2)CCCC4)cc1 returned TDP1 cell noCPT -3.4% and DT40 TDP1 CPT -10.2%.
For COc1ccccc1N1CCN(C(=O)c2oc3ccc(F)cc3c2C)CC1 the results were HT1080 IDH1KD tx -29.1%, HT1080-NT tox -11.0%, TDP1 cell noCPT 16.4µM*, IL1B secr inh 32.8, ELG1 DNA repair inconclusive and DT40 TDP1 CPT 20.6µM*.
Screening CN(CCO)C(=O)c1cn(C2CCN(Cc3cccc4ccccc34)CC2)nn1 returned TDP1 cell noCPT -19.9% and DT40 TDP1 CPT -8.5%.
For O=C(Nc1cccc(-n2cnnn2)c1)C1CCCN(Cc2cccc(C(F)(F)F)c2)C1 (stereo not given) the results were HT1080 IDH1KD tx 0.0%, HT1080-NT tox -7.9%, TDP1 cell noCPT 18.4µM*, IL1B secr inh inactive, ELG1 DNA repair inconclusive and DT40 TDP1 CPT 13µM*.
